{"source": "paper PMC12864922", "about": "“TDP-43 directly inhibits mRNA accumulation in neurites through modulation of mRNA stability”", "binders": {"B1": {"name": "ENSMUSG00000061578.87|Ksr2 (ssRNA)", "RNA": "GGGAGUUCUACAGUCCGACGAUCGCUUCGAUAUCCGCAUGCUAGGGUUAAACUUGCAAACAUCUGAUUUUAGAGGUCCCAUUCCAAGAUGGAAGUCACCGGUUGCCGCUGAGCACACAAUUCUGAAGGACAGUAGGCAGUCCUGCAGGUCUUUUUUAGCACAGGGCCUCUCUGGGGACCAGUCCCUGGCCUUCACCCUUCUCCCAUUUUGUAAGAACACUGUUCUAACUCACCUCAUGCCCACGCUACCCUGGGCAACUGGAGAACACCAUAGCGUUUCAGCUGAUGUGACAUUUGGUGUGACCUCUUGCGGUCGCACUAGUGUGGAAUUCUCGGGUGUCAAGG"}, "B2": {"name": "ENSMUSG00000058297.293|Spock2|83:88 (ssRNA)", "RNA": "GGGAGUUCUACAGUCCGACGAUCGCUUCGAUAUCCGCAUGCUAAAAGAGAGAGAGAAUGAGAGAGAAUGAGAGAGAGAAUACCCGAGGGCCACCCUGAUGCCCAGGAAGAGUGAGGGCAGCCCCCACACACGUGGAAGAGGCUGGGCAGCUAGCUACUGGGGACCUUGUGCUGAGGCUUCCAGGACAAAGCCCCAGUCUGGCUCUCCCCCAGCCUCUCAGGGGCACUGGCUGGUCACAUCCACUGAGUAUUGAUCGGUUGGACUUUAGGGAAGAGCCUCCUCCUUCCCAUUCCUUUCUGCCACCUCUUGCGGUCGCACUAGUGUGGAAUUCUCGGGUGUCAAGG"}, "B3": {"name": "ENSMUSG00000058297.296|Spock2|65:70 (ssRNA)", "RNA": "GGGAGUUCUACAGUCCGACGAUCGCUUCGAUAUCCGCAUGCUAAGAGAAUGAGAGAGAGAAUACCCGAGGGCCACCCUGAUGCCCAGGAAGAGUGAGGGCAGCCCCCACACACGUGGAAGAGGCUGGGCAGCUAGCUACUGGGGACCUUGUGCUGAGGCUUCCAGGACAAAGCCCCAGUCUGGCUCUCCCCCAGCCUCUCAGGGGCACUGGCUGGUCACAUCCACUGAGUAUUGAUCGGUUGGACUUUAGGGAAGAGCCUCCUCCUUCCCAUUCCUUUCUGCCACCCUGGAAUGGCCACCUUACUCUUGCGGUCGCACUAGUGUGGAAUUCUCGGGUGUCAAGG"}, "B4": {"name": "ENSMUSG00000058297.287|Spock2|119:124 (ssRNA)", "RNA": "GGGAGUUCUACAGUCCGACGAUCGCUUCGAUAUCCGCAUGCUAAGAGAGAGAGAGAGAGAGAGAGAGAGAGAGAGAGAGAAAGAGAGAGAGAAUGAGAGAGAAUGAGAGAGAGAAUACCCGAGGGCCACCCUGAUGCCCAGGAAGAGUGAGGGCAGCCCCCACACACGUGGAAGAGGCUGGGCAGCUAGCUACUGGGGACCUUGUGCUGAGGCUUCCAGGACAAAGCCCCAGUCUGGCUCUCCCCCAGCCUCUCAGGGGCACUGGCUGGUCACAUCCACUGAGUAUUGAUCGGUUGGACUUUACUCUUGCGGUCGCACUAGUGUGGAAUUCUCGGGUGUCAAGG"}, "B5": {"name": "ENSMUSG00000058297.298|Spock2|53:58 (ssRNA)", "RNA": "GGGAGUUCUACAGUCCGACGAUCGCUUCGAUAUCCGCAUGCUAAGAGAAUACCCGAGGGCCACCCUGAUGCCCAGGAAGAGUGAGGGCAGCCCCCACACACGUGGAAGAGGCUGGGCAGCUAGCUACUGGGGACCUUGUGCUGAGGCUUCCAGGACAAAGCCCCAGUCUGGCUCUCCCCCAGCCUCUCAGGGGCACUGGCUGGUCACAUCCACUGAGUAUUGAUCGGUUGGACUUUAGGGAAGAGCCUCCUCCUUCCCAUUCCUUUCUGCCACCCUGGAAUGGCCACCUUAAUCGUCAUCUCCCUCUUGCGGUCGCACUAGUGUGGAAUUCUCGGGUGUCAAGG"}, "B6": {"name": "ENSMUSG00000058297.290|Spock2|101:106 (ssRNA)", "RNA": "GGGAGUUCUACAGUCCGACGAUCGCUUCGAUAUCCGCAUGCUAAGAGAGAGAGAGAGAGAGAAAGAGAGAGAGAAUGAGAGAGAAUGAGAGAGAGAAUACCCGAGGGCCACCCUGAUGCCCAGGAAGAGUGAGGGCAGCCCCCACACACGUGGAAGAGGCUGGGCAGCUAGCUACUGGGGACCUUGUGCUGAGGCUUCCAGGACAAAGCCCCAGUCUGGCUCUCCCCCAGCCUCUCAGGGGCACUGGCUGGUCACAUCCACUGAGUAUUGAUCGGUUGGACUUUAGGGAAGAGCCUCCUCCUUCUCUUGCGGUCGCACUAGUGUGGAAUUCUCGGGUGUCAAGG"}, "B7": {"name": "ENSMUSG00000058297.295|Spock2|71:76 (ssRNA)", "RNA": "GGGAGUUCUACAGUCCGACGAUCGCUUCGAUAUCCGCAUGCUAAAUGAGAGAGAAUGAGAGAGAGAAUACCCGAGGGCCACCCUGAUGCCCAGGAAGAGUGAGGGCAGCCCCCACACACGUGGAAGAGGCUGGGCAGCUAGCUACUGGGGACCUUGUGCUGAGGCUUCCAGGACAAAGCCCCAGUCUGGCUCUCCCCCAGCCUCUCAGGGGCACUGGCUGGUCACAUCCACUGAGUAUUGAUCGGUUGGACUUUAGGGAAGAGCCUCCUCCUUCCCAUUCCUUUCUGCCACCCUGGAAUGGCCCUCUUGCGGUCGCACUAGUGUGGAAUUCUCGGGUGUCAAGG"}, "B8": {"name": "ENSMUSG00000058297.289|Spock2|107:112 (ssRNA)", "RNA": "GGGAGUUCUACAGUCCGACGAUCGCUUCGAUAUCCGCAUGCUAAGAGAGAGAGAGAGAGAGAGAGAGAAAGAGAGAGAGAAUGAGAGAGAAUGAGAGAGAGAAUACCCGAGGGCCACCCUGAUGCCCAGGAAGAGUGAGGGCAGCCCCCACACACGUGGAAGAGGCUGGGCAGCUAGCUACUGGGGACCUUGUGCUGAGGCUUCCAGGACAAAGCCCCAGUCUGGCUCUCCCCCAGCCUCUCAGGGGCACUGGCUGGUCACAUCCACUGAGUAUUGAUCGGUUGGACUUUAGGGAAGAGCCUCCUCUUGCGGUCGCACUAGUGUGGAAUUCUCGGGUGUCAAGG"}, "B9": {"name": "ENSMUSG00000058297.288|Spock2|113:118 (ssRNA)", "RNA": "GGGAGUUCUACAGUCCGACGAUCGCUUCGAUAUCCGCAUGCUAAGAGAGAGAGAGAGAGAGAGAGAGAGAGAGAAAGAGAGAGAGAAUGAGAGAGAAUGAGAGAGAGAAUACCCGAGGGCCACCCUGAUGCCCAGGAAGAGUGAGGGCAGCCCCCACACACGUGGAAGAGGCUGGGCAGCUAGCUACUGGGGACCUUGUGCUGAGGCUUCCAGGACAAAGCCCCAGUCUGGCUCUCCCCCAGCCUCUCAGGGGCACUGGCUGGUCACAUCCACUGAGUAUUGAUCGGUUGGACUUUAGGGAAGCUCUUGCGGUCGCACUAGUGUGGAAUUCUCGGGUGUCAAGG"}}, "note": "Whole data set: some 9,900 sequences, median “r (bound/input frequency ratio)” near 0.7, cut for the highest 2% near 6.5. The full list was thinned out, with the highest values kept by preference."}
{"molecular_target": "TDP-43 (Homo sapiens, UniProt Q13148 1-414)", "sequence (Q13148 whole entry)": "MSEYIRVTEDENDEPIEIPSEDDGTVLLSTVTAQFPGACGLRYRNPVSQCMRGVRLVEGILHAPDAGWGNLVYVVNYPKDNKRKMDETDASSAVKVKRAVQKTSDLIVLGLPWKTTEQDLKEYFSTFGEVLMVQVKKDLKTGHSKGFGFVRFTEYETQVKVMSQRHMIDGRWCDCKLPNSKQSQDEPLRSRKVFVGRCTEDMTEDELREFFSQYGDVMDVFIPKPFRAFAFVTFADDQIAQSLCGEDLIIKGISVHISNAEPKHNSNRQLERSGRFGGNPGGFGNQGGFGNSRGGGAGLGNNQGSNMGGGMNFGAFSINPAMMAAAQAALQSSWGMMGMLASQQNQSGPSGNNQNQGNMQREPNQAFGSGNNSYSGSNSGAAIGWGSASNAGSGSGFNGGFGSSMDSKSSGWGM", "assay": "RNA Bind-n-Seq with designed 260-mer pool; 25 mM Tris-HCl, 150 mM KCl, 3 mM MgCl2, BSA (printed 500 mg/mL), 20 units/mL SUPERase IN; pH not stated; 500 nM RNA pool, 1 h, 4 C; TDP-43 5, 50, 500 nM; high values mean tight binding", "conditions": "protein: recombinant; tags: SBP (GST cleaved off with PreScission; pGEX-GST-SBP)", "how_it_was_run": "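For each oligo, R gives binding as its mapped-read-normalized abundance after pulldown divided by its abundance in input. Bead-captured SBP-tagged TDP-43 (5, 50 or 500 nM) was incubated with 500 nM of an in vitro-transcribed 260-nt 3′ UTR oligo pool for 1 h at 4 °C in 25 mM Tris-HCl, 150 mM KCl, 3 mM MgCl2, BSA and SUPERase IN on streptavidin beads. Washed, biotin-eluted RNA was reverse transcribed, PCR-amplified and sequenced.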"}
{"binder": "B1", "binding signal": "0.338 R (bound/input frequency ratio)"}
{"binder": "B2", "binding signal": "3.42 R (bound/input frequency ratio)"}
{"binder": "B3", "binding signal": "4.88 R (bound/input frequency ratio)"}
{"binder": "B4", "binding signal": "7.84 R (bound/input frequency ratio)"}
{"binder": "B5", "binding signal": "2.36 R (bound/input frequency ratio)"}
{"binder": "B6", "binding signal": "8.37 R (bound/input frequency ratio)"}
{"binder": "B7", "binding signal": "3.59 R (bound/input frequency ratio)"}
{"binder": "B8", "binding signal": "7.59 R (bound/input frequency ratio)"}
{"binder": "B9", "binding signal": "7.71 R (bound/input frequency ratio)"}
